Sampled rows, rich in hits. Any-hit rate of the full collection: about 20%.
Pf growth 96h: inhibits malaria parasite growth, 96 h. P. falciparum luciferase reporter growth, 96 h. Potency, µM (titrated, usually from 28.7 µM), most hits filed as inhibitors. 320,000 tested, 6.9% active. AID 504834
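Parasite growth measured via integrated firefly luciferase reporter in P. falciparum. Infected erythrocytes at 2% hematocrit, 0.05% parasitemia final were treated 96 hours at 37 C under 5% CO2, and luminescence was read.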
Shiga inhibitor: inhibitors of Shiga toxin in Vero cells; Vero cells, Shiga toxin protein synthesis inhibition reporter; inhibition, % at 38.7 µM; 290,000 tested, 9.2% active; in the data active = inhibition mostly above about 28%, no sharp cut-off; inactive = mostly below about 43%
Cycloheximide cs: counter-screen for Shiga toxin inhibitors: cycloheximide protein synthesis inhibition; cell reporter, cycloheximide protein synthesis inhibition counterscreen; max response, %; 300,000 tested, 12% active; AID 2314; in the data active = max response mostly above about 13%, no sharp cut-off; inactive = mostly below about 14%; note: read at 38.3 µM for the half of the compounds with a filed dose
Pf growth 48h: P. falciparum growth inhibition at 48 hours (one generation) | P. falciparum luciferase growth in erythrocytes, 48 h | Potency, µM (titrated, usually from 28.7 µM), most hits filed as inhibitors | 310,000 tested, 5.9% active | AID 504832
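Luminescence readout; reporter = integrated firefly luciferase in P. falciparum. RBC culture at 2% hematocrit, 0.1% parasitemia final, 37 C/5% CO2; decreased signal taken as growth inhibition.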
HCMV inh: human cytomegalovirus inhibition | HFF cells, HCMV-luciferase reporter, 72 h; hits give low values | activity change, negative = inhibition, % at 57.5 µM | 410,000 tested, 4.5% active; in the data active = activity change below about -60%; inconclusive = no clear call, values can overlap the other calls; inactive = above about -39%
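Luciferase read-out from HCMV-luciferase-infected HFFs (MOI 1 PFU/cell) 72 h post infection at 37C; compounds added after 16 h cell attachment; activity normalized between buffer-only basal and Salinomycin (10uM) inhibitor controls.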
A number is an active result. Unless noted, calls come from the whole dose curve; as a rule, active = well fitted inhibition curve with a large enough effect; inconclusive = small, poorly fitted or top-dose-only effect, or another doubt; inactive = no such curve, though single readings can be large or run the other way.

How did COc1cc2c(cc1NC(=O)COC(=O)C(CCSC)NC(=O)c1ccccc1Cl)oc1ccccc12 (stereo not given) do in these assays?
Pf growth 96h: inactive; Shiga inhibitor: active; Cycloheximide cs: inactive; Pf growth 48h: inactive; HCMV inh: inactive

How did Cc1nc2c(cnn2-c2ccccc2Cl)c(=O)n1-c1ccc(N2CCC(C)CC2)cc1 do in these assays?
Pf growth 96h: inactive; Shiga inhibitor: inactive; Cycloheximide cs: inactive; HCMV inh: -63

Results for COc1ccc(CCNC(=O)C2CCN(C(=O)c3ccccc3C)CC2)cc1 ?
Pf growth 96h: inconclusive; Shiga inhibitor: inactive; Cycloheximide cs: inactive; Pf growth 48h: inactive; HCMV inh: inactive

What do the screens show for `COc1ccc(OCCOC(=O)c2cccs2)cc1`?
Pf growth 96h: inactive; Shiga inhibitor: 77; Cycloheximide cs: 33; Pf growth 48h: inactive; HCMV inh: inactive

How did CN1OC[C@@H]2CN(C(=O)C(C)(C)C)[C@H](c3ccc(-c4cc5ccccc5o4)cc3)C[C@@H]21 do in these assays?
HCMV inh: inactive

How did O=C(NCc1ccccc1)c1nnc(CS(=O)(=O)c2ccccc2)o1 do in these assays?
Pf growth 96h: inactive; Shiga inhibitor: inactive; Cycloheximide cs: inactive; Pf growth 48h: inconclusive; HCMV inh: inactive

What do the screens show for `CN(CCCn1ccc(N)nc1=O)Cc1ccco1`?
HCMV inh: inactive

How did CCOC(=O)CN1N=C(c2ccc(Cl)cc2)CCC1=O do in these assays?
Pf growth 96h: 13µM; Shiga inhibitor: inactive; Cycloheximide cs: inactive; Pf growth 48h: inactive; HCMV inh: inconclusive

What do the screens show for `O=C(Nc1ccc(S(=O)(=O)Nc2ncccn2)cc1)c1ccc(Br)o1`?
Pf growth 96h: inconclusive; Shiga inhibitor: inactive; Cycloheximide cs: inactive; Pf growth 48h: inactive; HCMV inh: inactive

How did CN1OC[C@@H]2CN(S(=O)(=O)c3cccc4ccccc34)[C@H](c3ccc(-c4ccccc4)cc3)C[C@@H]21 do in these assays?
HCMV inh: inactive

How did CC(C(N)=O)N1C(=O)c2cccc3cccc1c23 (stereo not given) do in these assays?
Shiga inhibitor: inactive; Cycloheximide cs: inactive; Pf growth 48h: inactive; HCMV inh: inactive

What do the screens show for `CN(C)CCNc1ncnc2c1cnn2-c1ccc(Cl)cc1`?
Pf growth 96h: inconclusive; Shiga inhibitor: inactive; Cycloheximide cs: 30; HCMV inh: inactive

How did CCN1CCN(c2ccc(S(=O)(=O)N3CCOCC3)cc2NC(=O)c2cccc([N+](=O)[O-])c2)CC1 do in these assays?
HCMV inh: inactive

What do the screens show for `S=C(NCc1cccnc1)Nc1ccc(Oc2ccccc2)cc1`?
Pf growth 96h: inactive; Shiga inhibitor: inactive; Cycloheximide cs: inactive; Pf growth 48h: inconclusive; HCMV inh: -70.8

Results for Cc1ccc(Nc2cc(C)nc3ncnn23)cc1 ?
Pf growth 96h: inconclusive; Shiga inhibitor: inactive; Cycloheximide cs: inactive; Pf growth 48h: 3.7µM; HCMV inh: inactive

Results for COc1ccccc1CN1CCC(CNS(=O)(=O)c2cc(-c3cc(C)no3)ccc2C)CC1 ?
Pf growth 96h: inactive; Shiga inhibitor: inactive; Cycloheximide cs: inactive; Pf growth 48h: 4.65µM; HCMV inh: inconclusive

Results for COc1ccc(OCC(=O)N/N=C/C(C)=C/c2ccco2)c(Br)c1 ?
Pf growth 96h: inactive; Shiga inhibitor: inactive; Cycloheximide cs: inactive; Pf growth 48h: inactive; HCMV inh: inactive

What do the screens show for `COc1ccc2cc(-c3[nH]ncc3CN3C[C@@H]4CCC[C@H]3C4)ccc2c1`?
Pf growth 96h: inconclusive; Shiga inhibitor: inactive; Cycloheximide cs: 32; Pf growth 48h: inactive; HCMV inh: inactive

How did O=C(CCc1ccccc1)NCc1ccncc1 do in these assays?
Pf growth 96h: 3.7µM; Shiga inhibitor: inactive; Cycloheximide cs: inactive; Pf growth 48h: inactive; HCMV inh: inactive

Results for N#Cc1ccc(C(=O)NC2=NCCS2)cc1 ?
Pf growth 96h: inactive; Shiga inhibitor: 103.5; Cycloheximide cs: 34.5; Pf growth 48h: inactive; HCMV inh: inactive

Results for O=S(=O)(c1ccc(Br)cc1)N1CCN(Cc2ccco2)CC1 ?
Pf growth 96h: inactive; Shiga inhibitor: inactive; Cycloheximide cs: inactive; Pf growth 48h: inactive; HCMV inh: inactive

What do the screens show for `CCOC(=O)c1cnn(-c2ccc(C(F)(F)F)cn2)c1N`?
Shiga inhibitor: 77.4; Cycloheximide cs: 40.2; Pf growth 48h: inactive; HCMV inh: inactive

Results for COc1ccc(C(=O)N(C)Cc2ccc(C)o2)cc1OC1CCN(C(C)C)CC1 ?
Pf growth 96h: inactive; Shiga inhibitor: inactive; Cycloheximide cs: inactive; Pf growth 48h: inactive; HCMV inh: inactive

Results for O=C(NCCc1ccc(Cl)cc1)c1cc2ccccn2n1 ?
Pf growth 96h: inactive; Shiga inhibitor: inactive; Cycloheximide cs: 25; Pf growth 48h: inactive; HCMV inh: inactive

Screening results deposited in PubChem BioAssay by National Center for Advancing Translational Sciences (NCATS).
